Screens deposited in PubChem by National Center for Advancing Translational Sciences (NCATS).
Shown are actives, neighbours in structure and some others; about 19% of the full set was active somewhere.
Shiga inhibitor = inhibitors of Shiga toxin in Vero cells; Vero cells, Shiga toxin protein synthesis inhibition reporter; 9.2% of 290,000 active; inhibition, % at 38.7 µM; in the data active means inhibition mostly above about 28%, no sharp cut-off; inactive means mostly below about 43%
SARS PLpro yeast = blocks SARS-CoV papain-like protease in a yeast assay; 0.19% of 330,000 active; Potency, µM (doses to about 32.9 µM), hits mostly activators; S. cerevisiae expressing SARS-CoV PLpro, growth rescue; calls by dose curve; further: nearly all actives have a fitted effect of over 55% in size
CHX counter = counter-screen hit for Shiga toxin inhibitors, cycloheximide; cell reporter, cycloheximide protein synthesis inhibition counterscreen; max response, %; 12% of 300,000 active; AID 2314; in the data active means max response mostly above about 13%, no sharp cut-off; inactive means mostly below about 14%; further: read at 38.3 µM for the half of the compounds with a filed dose
AMA1 RON2 block = inhibitors of Plasmodium falciparum AMA1-RON2 interaction. Potency, µM (titrated, usually from 58.2 µM), most hits filed as inhibitors. AlphaScreen AMA1-biotinylated RON2 peptide binding. 0.2% of 360,000 active; further: nearly all actives have a fitted effect of over 45% in size
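AMA1 (3D7) with his tag at 25 nM final met compounds first, then biotinylated RON2 peptide at 25 nM; detection used donor plus acceptor beads, 10 µg/mL apiece, read by AlphaScreen after 30 min at room temperature.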
Pf growth 48h = inhibits P. falciparum growth in the first generation, 48 h; AID 504832; Potency, µM (series often up to 28.7 µM), usual class: inhibitors; 5.9% of 310,000 active; P. falciparum luciferase growth in erythrocytes, 48 h
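Luciferase-expressing P. falciparum in infected erythrocytes (2% hematocrit, 0.1% parasitemia final) in RPMI 1640/0.5% Albumax were exposed to compound for 48 hours at 37 C, 5% CO2; growth read as luminescence.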
Pf growth 96h = P. falciparum growth inhibition at 96 hours. P. falciparum luciferase reporter growth, 96 h. Potency, µM (doses to about 28.7 µM), most hits filed as inhibitors. 6.9% of 320,000 active
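Luminescence readout: decreased luciferase signal marks inhibited growth of reporter-expressing P. falciparum in infected red cells (2% hematocrit, 0.05% parasitemia final), exposed to compound two generations (96 h, 37 C, 5% CO2).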
Large screens that a line does not name were inactive. Unless noted, the call rests on the fitted dose curve; in most records, active means well fitted curve in the direction sought with a large enough effect; inconclusive means small, poorly fitted or top-dose-only effect, or another doubt; inactive means no such curve, though single readings can be large; an effect the other way counts as inactive or inconclusive.

CN(c1ccc(C(=O)NCCSCc2c(F)cccc2Cl)cc1)S(C)(=O)=O	none
Cl/C(=C\n1cncn1)c1ccc(Cl)cc1Cl	none (no result: Shiga inhibitor, SARS PLpro yeast, CHX counter, AMA1 RON2 block)
OC(COc1ccc(CNCCc2ccccc2F)cc1)CN1CCCCC1 (stereo not drawn)	Pf growth 48h 6.57µM
O=C(CSc1nc2ccccc2n1CCc1ccccc1)c1ccc(O)c(O)c1	CHX counter 12, Pf growth 96h inconclusive
N/C(=N\c1nc2ccccc2o1)NC(=O)c1ccccc1Br	Shiga inhibitor 80.5, CHX counter 32.7
Cc1ccc(/C=N/NC(=O)c2csc(C)c2)o1	Shiga inhibitor active, CHX counter 22.8, Pf growth 96h inconclusive
CCOC(=O)C1(CC2CC2)CCN(C(=O)c2ocnc2C)CC1	Shiga inhibitor 76, CHX counter 44
COc1cccc(N2CCN(Cc3nc(N)nc(Nc4ccccc4OC)n3)CC2)c1	Pf growth 48h inconclusive, Pf growth 96h 0.33µM
Cc1ccc(CS(=O)Cc2ccc(C(=O)NCc3ccccc3)o2)cc1 (stereo not drawn)	Pf growth 96h inconclusive
COC(=O)C1N[C@@H]([C@@H](NC(=O)COc2ccccc2)C(=O)NC2CC2)SC1(C)C (stereo partly drawn)	none (no result: Shiga inhibitor, SARS PLpro yeast, CHX counter, Pf growth 48h, Pf growth 96h)
O=C1c2ccccc2S(=O)(=O)N1CC1CC(c2ccccc2Cl)=NO1 (stereo not drawn)	Shiga inhibitor active, CHX counter 86
COc1ccc(C2CC(c3ccccc3)=NN2C(=O)COC(=O)c2cccc(N)c2)cc1 (stereo not drawn)	none (no result: Shiga inhibitor, CHX counter, Pf growth 48h, Pf growth 96h)
COc1ccc(Cl)cc1NC(=O)C(C)N1CCN(C/C=C/c2ccccc2)CC1 (stereo not drawn)	AMA1 RON2 block inconclusive, Pf growth 96h 12µM (no result: Pf growth 48h)
O=C(NCc1ccccc1)c1ccc(COCC(F)(F)F)o1	none
CC(C)C(OC(=O)CCCC(=O)Nc1nccs1)C(=O)NC1CCCCC1 (stereo not drawn)	none
O=C(Nc1cccc(F)c1)N(Cc1ccc(Cl)cc1)CC(O)C(F)(F)F (stereo not drawn)	Pf growth 48h 8.3µM, Pf growth 96h 2.6µM
COc1ccc(NC(=O)CN(C)S(=O)(=O)c2ccc3c(c2)c(=O)n(C)c(=O)n3C)cc1	Pf growth 96h 13µM
Cc1cccc2c1-c1sc(C(=O)N3CCCCC3)cc1CO2	Shiga inhibitor 41, CHX counter 30, Pf growth 96h inconclusive
CCOC(=O)c1c(C)n(CC(O)c2ccccc2)c2ccc(O)cc12 (stereo not drawn)	Pf growth 48h 12µM, Pf growth 96h 12µM
CCCCCCCCCCCCCCCC(=O)OCC(COC(=O)CCCCCCCCCCCCCCC)OC(=O)CCCCCCCCCCCCCCC	none (no result: Shiga inhibitor, SARS PLpro yeast, CHX counter, AMA1 RON2 block)
COc1ccc(/C=C2\CN(Cc3ccccc3)C/C(=C\c3ccc(OC)c(O)c3)C2=O)cc1O	CHX counter 14, Pf growth 48h 3.3µM, Pf growth 96h 3.7µM
COc1ccc(C(=O)Nc2ccc(Cl)c(Cl)c2)c(OC)n1	Shiga inhibitor 45, CHX counter 21
NC1=NC[C@H](c2ccccc2)N1CCc1cc(C(F)(F)F)cc(C(F)(F)F)c1	Pf growth 48h 13µM, Pf growth 96h 3.7µM
Cc1cccn2c(=O)c(C=O)c(Sc3ncccn3)nc12	Pf growth 48h inconclusive
COCCN(C(=O)Cc1cccs1)C(C(=O)NC1CCCC1)c1ccc(OC)c(OC)c1 (stereo not drawn)	none
CC(=O)c1ccc(NC(=O)Nc2cccc3ccccc23)cc1	CHX counter 26.8
COc1ccccc1C(=O)NCc1ccccn1	none
O=C(Cc1ccc(Br)cc1)Nc1nc2ccccc2[nH]1	CHX counter 14, Pf growth 48h inconclusive
COc1ccc(C(CNC(=O)CNC(=O)c2ccccc2Cl)N2CCCC2)cc1 (stereo not drawn)	Pf growth 48h inconclusive, Pf growth 96h inconclusive (no result: Shiga inhibitor, CHX counter)
O=C(c1n[nH]c2ccccc12)N1CCOCC1	Pf growth 96h 15µM
Cc1cccc(N=Cc2cc3c(cc2[N+](=O)[O-])OCO3)c1	Pf growth 96h inconclusive
CS(=O)(=O)N(CC(=O)Nc1ccc2c(c1)OCO2)c1ccccc1	none
CC(=O)NC(c1ccccc1)c1nc(-c2ccc(F)c(Cl)c2)cs1 (stereo not drawn)	none (no result: Shiga inhibitor, SARS PLpro yeast, CHX counter, Pf growth 48h, Pf growth 96h)
Cc1ccc(/C=N/NC(=O)CSc2nc3ccccc3c(=O)n2-c2ccccc2C)s1	Pf growth 96h 11.7µM
CCOC(=O)c1cc(NC(=O)Cc2ccc(S(=O)(=O)N3CCOCC3)s2)cc(C(=O)OCC)c1	Pf growth 48h 10µM, Pf growth 96h 5.2µM (no result: Shiga inhibitor, CHX counter)
CN(C)C(=O)COC(=O)c1ccccc1NC(=O)c1ccco1	none
COCCNC(=S)NN=C1CCCCCC1	Pf growth 48h inconclusive
CN(c1ccccc1)S(=O)(=O)c1ccc(NC(=O)c2ccco2)cc1	none
CC(=O)[C@]1(O)Cc2c(O)c3c(c(O)c2[C@@H](O[C@H]2C[C@H](N)[C@H](O)[C@H](C)O2)C1)C(=O)c1ccccc1C3=O	Pf growth 48h 3.8µM, Pf growth 96h 2.7µM (no result: Shiga inhibitor, SARS PLpro yeast, CHX counter)
CCOC(=O)c1sc(Nc2ccccc2Cl)nc1C	Shiga inhibitor 87.6, CHX counter 41.7
CN(C)c1ccc(N=Nc2ccccc2C(=O)OCC(=O)NC2CCCC2)cc1	Shiga inhibitor 26, CHX counter 24, AMA1 RON2 block 7.9µM, Pf growth 96h 8.3µM
CN(CCCCCCCCC(=O)/C=N/O)Cc1ccccc1	Pf growth 96h 2.62µM (no result: Pf growth 48h)
CCNc1nnc(CCn2nc(C)c(Br)c2C)s1	none
COC(=O)C1=CN(C(C)C)C=C(C(=O)OC)C1c1cc(Br)c(OC)c(OC)c1	Pf growth 48h 4.65µM, Pf growth 96h 7.38µM
Cc1ccc2c(c1)c(/C=C/c1cc[n+](C)cc1)c(C)n2C	Pf growth 48h 0.93µM, Pf growth 96h 0.47µM
COc1cc(-c2nc3cnccn3c2Nc2ccc3c(c2)OCCO3)ccc1O	Pf growth 48h inconclusive
COc1ccc(/C=N/NC(=O)Nc2nonc2N)cc1	Shiga inhibitor 75, CHX counter 48
COc1cc(-c2nnc(SCC(=O)/C(C#N)=C(\C)N)o2)cc(OC)c1OC	Pf growth 48h inconclusive, Pf growth 96h 9.3µM
O=C1/C(=C/c2ccccc2)SC(=S)N1CCCC(=O)N1CCCCC1CCO (stereo not drawn)	Pf growth 48h inconclusive, Pf growth 96h 7.4µM
CN1CCN(S(=O)(=O)c2ccc(NC(=S)NC(=O)c3ccccc3)cc2)CC1	CHX counter 21 (no result: Pf growth 96h)
OC(CNCc1cccs1)c1ccccc1 (stereo not drawn)	Pf growth 48h 13µM, Pf growth 96h inconclusive
CN1C(C(=O)Nc2ccc(F)cc2F)=CC(c2ccco2)=NS1(=O)=O	none
O=C(Nc1c(C(=O)c2ccccc2)oc2ccccc12)c1cc(-c2ccccc2O)n[nH]1	Pf growth 48h 1.5µM, Pf growth 96h 0.66µM
CC(N=c1ccccn1C(=O)Nc1ccc(Cl)cc1)c1ccco1 (stereo not drawn)	Shiga inhibitor 65.1, CHX counter 48.7, Pf growth 48h inconclusive (no result: Pf growth 96h)
O=C(Nc1nnc(SCc2ccc(F)cc2)s1)c1ccc2ncsc2c1	Shiga inhibitor active, CHX counter 65.2, AMA1 RON2 block inconclusive
CCc1cccc(CC)c1NC(=S)N1CCn2cccc2C1c1cccnc1 (stereo not drawn)	Pf growth 48h inconclusive, Pf growth 96h inconclusive
